Reference: PubChem BioAssay (Tox21)
Inconclusive results are not listed. Activity calls are given as the source filed them. The call rests on the fitted dose curve; in most records, active means well fitted curve in the direction sought with a large enough effect in the repeat runs; inconclusive means weak or mixed curves; inactive means no such curve, though single readings can be large; an effect the other way counts as inactive or inconclusive.

Assays:
[1] = qHTS RealTime-Glo MT Cell Viability Assay in HepG2 cells - 40 hour (AID 1224870); further: nearly all actives have a fitted effect of over 50% in size
Summary of the method: (§1)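 HepG2 cells mixed with RealTime-Glo MT reagents (NanoLuc plus cell-permeant prosubstrate) were seeded at 600 cells/well, incubated 5 h at 37 C/5% CO2, then pinned with compounds in DMSO; nonlytic luminescence tracked viability during 40 h treatment.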

[2] = A CellTox Green Cytotoxicity Assay to monitor cytotoxicity in HEK293 cells - 40 hour (AID 1224871); further: nearly all actives have a fitted effect of over 45% in size
Summary of the method: (§2)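 Fluorescence intensity, read at 0, 8, 16, 24, 32 and 40 h of compound treatment, reflected dye binding to DNA of dead HEK293 cells; compounds (23 nL, DMSO) were added 5 h after plating cells with reagent.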

[3] = qHTS RealTime-Glo MT Cell Viability Assay in HepG2 cells - 8 hour (AID 1224873); further: nearly all actives have a fitted effect of over 55% in size
Summary of the method: as §1

[4] = qHTS RealTime-Glo MT Cell Viability Assay in HEK293 cells - 40 hour (AID 1224874); conditions: RealTime-Glo luminescence; max response: stronger effect = lower value; further: nearly all actives have a fitted effect of over 50% in size; further: potency means the concentration at half of the fitted maximal effect
Summary of the method: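 Viable HEK293 cells reduce a cell-permeant prosubstrate; the product diffuses out and is consumed by NanoLuc in the medium to give light. Compounds went in after a 5 h incubation and plates were read over the treatment course.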

[5] = A CellTox Green Cytotoxicity Assay to monitor cytotoxicity in HEK293 cells - 24 hour (AID 1224875); further: nearly all actives have a fitted effect of over 45% in size; further: potency means the concentration at half of the fitted maximal effect; on activity change: series mostly up to about 77 µM
Summary of the method: as §2

[6] = qHTS RealTime-Glo MT Cell Viability Assay in HepG2 cells - 32 hour (AID 1224877); further: nearly all actives have a fitted effect of over 55% in size
Summary of the method: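 qHTS, HepG2, 600 cells/well, RealTime-Glo (NanoLuc + prosubstrate) added with cells; 5 h preincubation; DMSO compound addition; 37 C; luminescence at 0/8/16/24/32/40 h.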

[7] = A CellTox Green Cytotoxicity Assay to monitor cytotoxicity in HepG2 cells - 24 hour (AID 1224878); further: nearly all actives have a fitted effect of over 45% in size; further: potency means the concentration at half of the fitted maximal effect
Summary of the method: (§3)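 Using 1536-well format, dye-containing HepG2 suspension was seeded, allowed 5 h at 37 C/5% CO2, dosed by pintool with compounds, positive and negative controls, and imaged for fluorescence across 40 h.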

[8] = A CellTox Green Cytotoxicity Assay to monitor cytotoxicity in HepG2 cells - 40 hour (AID 1224879); further: nearly all actives have a fitted effect of over 40% in size; further: potency means the concentration at half of the fitted maximal effect
Summary of the method: as §3

[9] = A CellTox Green Cytotoxicity Assay to monitor cytotoxicity in HepG2 cells - 16 hour (AID 1224876); further: nearly all actives have a fitted effect of over 45% in size
Summary of the method: as §3

[10] = qHTS RealTime-Glo MT Cell Viability Assay in HEK293 cells - 16 hour (AID 1224872); further: top concentration of the series differs between compounds; nearly all actives have a fitted effect of over 50% in size
Summary of the method: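 Assay medium contained NanoLuc luciferase plus cell-permeant prosubstrate, added with HEK293 cells at 600 cells/well. After 5 h at 37 C/5% CO2 compounds were added; plates stayed at 37 C for 40 h with serial luminescence reads.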
On the % scale 0 is the no-effect control and ±100 the full control effect.

COc1nc(C)nc(N)n1
inactive: Potency [1] | Potency [2] | outcome [3] | max response [4] -1.44% | Potency [5] | Potency [6] | Potency [7] | Potency [8]

O=C(O)c1ccc[n+]([O-])c1
inactive: Potency [1] | Potency [2] | max response [4] 8.34% | Potency [5] | Potency [9] | Potency [6] | Potency [7]

Cc1onc(-c2ccccc2)c1-c1ccc(S(N)(=O)=O)cc1
inactive: Potency [1] | Potency [2] | outcome [3] | Potency [5] | Potency [9] | Potency [6] | Potency [7] | Potency [8]

COC(=O)C1=C(C)NC(C)=C(C(=O)OCC(C)=O)C1c1ccccc1[N+](=O)[O-] (stereo not given)
inactive: Potency [1] | Potency [2] | max response [4] -9.05% | Potency [5] | Potency [9] | Potency [6] | Potency [7]

CCCCN(CCO)CCO
inactive: Potency [1] | Potency [2] | outcome [3] | max response [4] 19% | Potency [9] | Potency [6] | Potency [7] | Potency [8]

C/C=C1\C(=O)C[C@H]2[C@@H]3CCC4=CC(=O)CC[C@]4(C)[C@H]3CC[C@]12C
inactive: Potency [1] | outcome [3] | Potency [5] | Potency [9] | Potency [6] | Potency [7] | Potency [8]

CCCCCC[C@@H](CCC)C(=O)O
inactive: Potency [1] | Potency [2] | outcome [3] | max response [4] 13.8% | Potency [5] | Potency [6] | Potency [7]

C=C(C)C(=O)NCCC[N+](C)(C)C
inactive: Potency [1] | Potency [2] | outcome [3] | Potency [5] | Potency [9] | Potency [6] | Potency [7] | Potency [8]

c1ccc(CCCc2ccccn2)cc1
inactive: Potency [1] | max response [4] -0.97% | Potency [9] | Potency [6] | Potency [7] | Potency [8]

CC(C)(C)C(=O)/C=C/c1ccc(Cl)cc1
inactive: Potency [1] | Potency [10] | max response [4] -0.497% | Potency [5] | Potency [9] | Potency [6] | Potency [7] | Potency [8]

CCN(CC)S(=O)(=O)c1ccc(C(=O)O)cc1
inactive: Potency [1] | outcome [3] | Potency [9] | Potency [6] | Potency [7] | Potency [8]

OCC(CO)(CO)COCC(CO)(CO)CO
inactive: Potency [2] | Potency [10] | outcome [3] | max response [4] 9.54% | Potency [5] | Potency [9] | Potency [6] | Potency [7] | Potency [8]

C=C(C)C(=O)NCCCN(C)C
inactive: Potency [1] | Potency [2] | outcome [3] | Potency [9] | Potency [6] | Potency [7] | Potency [8]
active: Potency [5] 0.0347 µM

[O-][N+](=Nc1ccccc1)c1ccccc1
inactive: Potency [1] | Potency [10] | outcome [3] | max response [4] -1.34% | Potency [9] | Potency [6] | Potency [7]

C1CCCCCCCCCCC1
inactive: cytotoxicity increase [2] -40.6% [at 15.8 µM] | viability change, negative = cytotoxic [3] -9.68% [at 15.8 µM] | activity change [5] -35.9% [at 15.8 µM, stronger effect = higher value] | activity change, negative = cytotoxic [6] 12% [at 15.8 µM] | cytotoxicity [7] -7.04% [at 15.8 µM]

O=[N+]([O-])c1ccc(Oc2ccc([N+](=O)[O-])cc2)cc1
inactive: Potency [1] | Potency [2] | outcome [3] | Potency [5] | Potency [9] | Potency [6] | Potency [7]

O=C(O)c1ccccc1S
inactive: Potency [1] | outcome [3] | Potency [9] | Potency [6] | Potency [7]

NC(=O)c1ncn([C@@H]2O[C@H](CO)[C@@H](O)[C@H]2O)c1O
active: Potency [5] 19 µM
inactive: Potency [1] | Potency [10] | max response [4] 9.45% | Potency [6]

O=C(O)c1cccc(C(=O)O)n1
inactive: Potency [1] | Potency [2] | outcome [3] | Potency [5] | Potency [9] | Potency [6] | Potency [7] | Potency [8]

CCN1CCCC(OC(=O)C(c2ccccc2)c2ccccc2)C1 (stereo not given)
inactive: Potency [1] | Potency [2] | outcome [3] | Potency [5] | Potency [9] | Potency [6] | Potency [7] | Potency [8]

CC1=CCC2C(C1)C2(C)C (stereo not given)
inactive: Potency [1] | Potency [2] | max response [4] 1.81% | Potency [5] | Potency [9] | Potency [6] | Potency [7] | Potency [8]

CC(C)COC(=O)c1ccccc1O
inactive: Potency [1] | Potency [2] | outcome [3] | Potency [5] | Potency [9] | Potency [6] | Potency [7]

NC(=O)Nc1nc2ccccc2[nH]1
inactive: Potency [1] | Potency [10] | outcome [3] | max response [4] -25.5% | Potency [9] | Potency [6] | Potency [7] | Potency [8]

c1cc(CN2CCCCC2)cc(OCCCNc2nc3ccccc3s2)c1
active: Potency [4] 9.52 µM | Potency [7] 26.8 µM | Potency [8] 23.9 µM
inactive: Potency [2] | outcome [3] | Potency [5]

CC1(C)SC(C)(C)SC(C)(C)S1
inactive: Potency [1] | Potency [2] | outcome [3] | Potency [6]

CCC(C)(C)C1CCC(OC)CC1 (stereo not given)
inactive: Potency [1] | Potency [2] | max response [4] 21.9% | Potency [5] | Potency [9] | Potency [6] | Potency [7]

Cc1ccc(Nc2ccc(O)c3c2C(=O)c2ccccc2C3=O)cc1
inactive: Potency [1] | Potency [2] | max response [4] 7.86% | Potency [5] | Potency [9] | Potency [6] | Potency [7]

CC1(C)OC(=O)Nc2ccc(Br)cc21
inactive: Potency [1] | Potency [2] | outcome [3] | max response [4] 0.0036% | Potency [5] | Potency [6] | Potency [7] | Potency [8]

CC(C)c1ccc2oc3nc(N)c(C(=O)O)cc3c(=O)c2c1
inactive: Potency [1] | Potency [2] | outcome [3] | max response [4] 13% | Potency [9] | Potency [6] | Potency [7] | Potency [8]
